Measurements reported in the supplement of paper PMC6555819.

Key:
Assay in all cases: PBM binding z-score (relative to random genomic background probes); higher = stronger binding; sequences stand for … in GC…GCGATTGACAGCGTAGAATGAAGG
[1] = system: PPARg:RXRa DBDmut IVT, anti-RXR (DBD mutation: RXRa K156A/R161A, NR concentration 270 nM, RXRa partner concentration 90 nM)
Outline: (§1)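 Ligand-free nuclear receptor dimers were applied to custom Agilent 4×180K protein-binding microarrays whose double-stranded probes carried direct-repeat seeds, single-nucleotide variants, half-site ablations and random human genomic background sequences in 34-nt variable regions. Incubation lasted 1 h. Binding z-scores were computed against the random background probes from regression-normalized fluorescence.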

[2] = system: PPARg:RXRa IVT, anti-PPARg (NR concentration 270 nM, RXRa partner concentration 90 nM)
Outline: as §1

[3] = system: PPARg DBDmut:RXRa IVT, anti-PPARg (DBD mutation: PPARg1 K132A/R137A, NR concentration 270 nM, RXRa partner concentration 90 nM)
Outline: as §1

[4] = system: PPARg DBDmut IVT, anti-PPARg (DBD mutation: PPARg1 K132A/R137A, NR concentration 270 nM)
Outline: as §1

[5] = system: PPARg homodimer (NR concentration 180 nM)
Outline: as §1

[6] = system: PXR:RXRa (NR concentration 270 nM, RXRa partner concentration 90 nM)
Outline: as §1

[7] = system: PXR homodimer (NR concentration 270 nM)
Outline: as §1

[8] = system: RARa:RXR (NR concentration 270 nM, RXRa partner concentration 90 nM)
Outline: as §1

[9] = system: RARa homodimer (NR concentration 270 nM)
Outline: as §1

[10] = system: RARb:RXRa (NR concentration 270 nM, RXRa partner concentration 90 nM)
Outline: as §1

TCATACAGGTGAAGGTAACTCAGGTACGCAGTCG
PBM binding z-score [1]: 3.17 | PBM binding z-score [2]: 2.45 | PBM binding z-score [3]: 0.347 | PBM binding z-score [4]: 1.84 | PBM binding z-score [5]: 1.14 | PBM binding z-score [6]: 0.814 | PBM binding z-score [7]: 0.508 | PBM binding z-score [8]: 1.31 | PBM binding z-score [9]: 0.817 | PBM binding z-score [10]: 1.26

CCGACTGAGGCAGAAAGGTTACCATACCATCCGG
PBM binding z-score [1]: -0.0384 | PBM binding z-score [2]: -0.0549 | PBM binding z-score [3]: -1.78 | PBM binding z-score [4]: -0.731 | PBM binding z-score [5]: 0.893 | PBM binding z-score [6]: 0.855 | PBM binding z-score [7]: -0.109 | PBM binding z-score [8]: 1.69 | PBM binding z-score [9]: 0.393 | PBM binding z-score [10]: 1.62

CGTCCAAGGTCAAAGGTCAGTGACGAGATGACGG
PBM binding z-score [1]: 4.07 | PBM binding z-score [2]: 5.8 | PBM binding z-score [3]: 1.24 | PBM binding z-score [4]: 0.0683 | PBM binding z-score [5]: 6.48 | PBM binding z-score [6]: 7.17 | PBM binding z-score [7]: 2.08 | PBM binding z-score [8]: 8.72 | PBM binding z-score [9]: 2.59 | PBM binding z-score [10]: 5.86

AGAATGAGGCTATTAAGATCAGGGAATTGCGGTC
PBM binding z-score [1]: 0.775 | PBM binding z-score [2]: 0.484 | PBM binding z-score [3]: 0.528 | PBM binding z-score [4]: -0.351 | PBM binding z-score [5]: -0.817 | PBM binding z-score [6]: -0.436 | PBM binding z-score [7]: -0.252 | PBM binding z-score [8]: -0.197 | PBM binding z-score [9]: -0.295 | PBM binding z-score [10]: 0.119

ATATGTAGGTTACATCTGGGTCATTCAGGCTATG
PBM binding z-score [1]: 7.49 | PBM binding z-score [2]: 7.53 | PBM binding z-score [3]: 2.55 | PBM binding z-score [4]: 1.93 | PBM binding z-score [5]: 1.95 | PBM binding z-score [6]: 2.11 | PBM binding z-score [7]: 1.05 | PBM binding z-score [8]: 2.38 | PBM binding z-score [9]: 0.399 | PBM binding z-score [10]: 2.18

GCGACTGGGGGAAAGCAGGTTACCATAAGGTTGG
PBM binding z-score [1]: 2.14 | PBM binding z-score [2]: 3.37 | PBM binding z-score [3]: 1.81 | PBM binding z-score [4]: 2.84 | PBM binding z-score [5]: 0.279 | PBM binding z-score [6]: 0.944 | PBM binding z-score [7]: 0.0746 | PBM binding z-score [8]: 1.14 | PBM binding z-score [9]: -0.282 | PBM binding z-score [10]: 0.616

AGTCAAACTTCATCTAGGTAACGTAAGATATGCT
PBM binding z-score [1]: 0.952 | PBM binding z-score [2]: 1.7 | PBM binding z-score [3]: 1.48 | PBM binding z-score [4]: 0.721 | PBM binding z-score [5]: -0.505 | PBM binding z-score [6]: -0.365 | PBM binding z-score [7]: 0.02 | PBM binding z-score [8]: -0.125 | PBM binding z-score [9]: 0.222 | PBM binding z-score [10]: 0.212

ACGTACGGGTCAACGAGGTTATAGCACGCGTATA
PBM binding z-score [1]: 1.33 | PBM binding z-score [2]: 2.92 | PBM binding z-score [3]: 0.48 | PBM binding z-score [4]: 0.418 | PBM binding z-score [5]: 1.72 | PBM binding z-score [6]: 5.2 | PBM binding z-score [7]: 2.83 | PBM binding z-score [8]: 5.19 | PBM binding z-score [9]: 0.777 | PBM binding z-score [10]: 4.28

CGAACTAGGTCAGAACAGAACAGTGAAGGATGAT
PBM binding z-score [1]: 7.54 | PBM binding z-score [2]: 7.16 | PBM binding z-score [3]: 1.34 | PBM binding z-score [4]: 0.4 | PBM binding z-score [5]: 0.811 | PBM binding z-score [6]: -0.0344 | PBM binding z-score [7]: 0.00344 | PBM binding z-score [8]: 0.194 | PBM binding z-score [9]: -0.0462 | PBM binding z-score [10]: 2.8

CCTTGTTGGTCAGGAGGTCACACACCGGATATGA
PBM binding z-score [1]: 1.61 | PBM binding z-score [2]: 3.58 | PBM binding z-score [3]: 0.862 | PBM binding z-score [4]: 0.471 | PBM binding z-score [5]: 2.86 | PBM binding z-score [6]: 4.22 | PBM binding z-score [7]: 1.27 | PBM binding z-score [8]: 4.37 | PBM binding z-score [9]: 1.82 | PBM binding z-score [10]: 3.85

ATCGAAAGGGCGAAGGTGAGTATACCCACCCGAA
PBM binding z-score [1]: -0.906 | PBM binding z-score [2]: 0.809 | PBM binding z-score [3]: 0.146 | PBM binding z-score [4]: -0.234 | PBM binding z-score [5]: 1.04 | PBM binding z-score [6]: 0.359 | PBM binding z-score [7]: -0.166 | PBM binding z-score [8]: 1.03 | PBM binding z-score [9]: -0.384 | PBM binding z-score [10]: 1.94

GCGACTGGGGCAAAGGAGGTTACCATAAGGTTGG
PBM binding z-score [1]: 4.69 | PBM binding z-score [2]: 3.76 | PBM binding z-score [3]: -0.0461 | PBM binding z-score [4]: -0.579 | PBM binding z-score [5]: 1.05 | PBM binding z-score [6]: 1.54 | PBM binding z-score [7]: -0.167 | PBM binding z-score [8]: 1.41 | PBM binding z-score [9]: -0.0952 | PBM binding z-score [10]: 1.26

TCTTGTAGATCAAGCAGGTTAAGCAAGCCTGAGT
PBM binding z-score [1]: 1.65 | PBM binding z-score [2]: 0.529 | PBM binding z-score [3]: -0.37 | PBM binding z-score [4]: -0.0257 | PBM binding z-score [5]: -0.443 | PBM binding z-score [6]: 0.0788 | PBM binding z-score [7]: -0.00179 | PBM binding z-score [8]: 0.628 | PBM binding z-score [9]: -0.655 | PBM binding z-score [10]: 0.278

CGTCCAAGGTCAAGGTAAGTGAAAGAGACTCGAA
PBM binding z-score [1]: 3.13 | PBM binding z-score [2]: 3.85 | PBM binding z-score [3]: 0.749 | PBM binding z-score [4]: 0.108 | PBM binding z-score [5]: 3.18 | PBM binding z-score [6]: 3.52 | PBM binding z-score [7]: 0.541 | PBM binding z-score [8]: 4.27 | PBM binding z-score [9]: 1.1 | PBM binding z-score [10]: 5.3

ATCTCTAGGTAAAGATAGTTAAGTGAATGCAAAT
PBM binding z-score [1]: 1.79 | PBM binding z-score [2]: 1.42 | PBM binding z-score [3]: 0.229 | PBM binding z-score [4]: 1.6 | PBM binding z-score [5]: 0.449 | PBM binding z-score [6]: -0.33 | PBM binding z-score [7]: 0.0795 | PBM binding z-score [8]: -0.0694 | PBM binding z-score [9]: 0.927 | PBM binding z-score [10]: -0.0166

CGTCAAGGTTCAACTAAGGTAACGTAAAGCACGC
PBM binding z-score [1]: -0.0468 | PBM binding z-score [2]: 0.857 | PBM binding z-score [3]: -0.137 | PBM binding z-score [4]: -0.827 | PBM binding z-score [5]: 1.13 | PBM binding z-score [6]: 3.96 | PBM binding z-score [7]: 0.241 | PBM binding z-score [8]: 3.05 | PBM binding z-score [9]: 0.652 | PBM binding z-score [10]: 3.14

CATCCAAGGTCAGCAGGTCAGTGAAAGCGACGTG
PBM binding z-score [1]: 3.12 | PBM binding z-score [2]: 4.02 | PBM binding z-score [3]: 0.104 | PBM binding z-score [4]: 0.555 | PBM binding z-score [5]: 4.34 | PBM binding z-score [6]: 3.82 | PBM binding z-score [7]: 1.14 | PBM binding z-score [8]: 5.21 | PBM binding z-score [9]: 2.38 | PBM binding z-score [10]: 5.17

CCAACTGGGGCAAGGTTACCATAACGCACAGCCA
PBM binding z-score [1]: 5.12 | PBM binding z-score [2]: 5.51 | PBM binding z-score [3]: 0.138 | PBM binding z-score [4]: -0.27 | PBM binding z-score [5]: 0.543 | PBM binding z-score [6]: 0.378 | PBM binding z-score [7]: 0.0268 | PBM binding z-score [8]: 0.879 | PBM binding z-score [9]: 0.291 | PBM binding z-score [10]: 1.78
